The whole screen tested about 68,000 compounds, of which about 2,700 (4%) showed an effect of 50% or more. Shown is part of a subset that was picked to be rich in strong results.

This experiment deals with Plasmodium berghei. In words: Screen against P. berghei liver stage (PbLuc), transformed with Luciferase, at 2uM. The note with it: tested at 2 uM. Format: functional, HepG2.
On to `COc1ccc(CNCC2CCN(CC(C)O)CC2)c2ccccc12` (centres undefined), for which the INHIBITION stood at 7.54%. On to `CN(C)CCN1CCC2(CCN(C(=O)c3ccc(F)cc3)CC2)C1=O`, for which the INHIBITION is given as -16.42%.

`COc1cc(CN2CCCC2)ccc1Oc1ncccc1C(F)(F)F`: the INHIBITION is reported as 43.1%.

For `CN1[C@H](CN2CCCC2)C[C@@H]2CN(C(=O)Cc3cccs3)CC[C@@H]21`, the INHIBITION stood at 10.62%. `C[C@@H]1CN(CC(C)(C)N2CCCCC2)CC[C@@]1(O)C1CC1`: the INHIBITION is recorded as 12.62%. For `CC(C)NC(=O)N1CCN(CC2CC2)CC2(CNC(=O)C2)C1` (centres undefined) the value was 13.38%; for `CNc1nc2c(s1)C(=O)CN(C(=O)NCc1ccccc1)C2`, 16.51%; for `CS(=O)(=O)CCCC(=O)Nc1cc(Cl)c(Cl)cn1`, 59.08%.

On to `O=C(c1cnccn1)N1C[C@@H]2OCC(=O)N(CC3CCCCC3)[C@@H]2C1`, for which the INHIBITION is -26.14%. The result for `COc1cccn(CC(=O)N(C)CCC2CCOCC2)c1=O` reads 69.67%; that for `CC(C)C1CN(Cc2nccn2C(C)C)CCC(=O)N1CC1CC1` (centres undefined), -17.17%. For `Cc1nc(-c2ccccc2)n(CC(=O)NC2CCCC2)n1` the value was 37.68%. For the compound `COCCN(Cc1cccnc1)S(=O)(=O)c1cc(C)ccc1F`, the INHIBITION is 37.79%. Consider `CCCOC1CCCN(C(=O)c2cnc(-c3csc(C)n3)nc2O)C1` (centres undefined), for which the INHIBITION is given as -20.84%. For the compound `CC(=O)N1CCC(CCNC(C)Cc2ccc(F)cc2)CC1` (centres undefined), the INHIBITION is 63.1%.

Consider `NC(=O)c1nc(CN2CCOC(C(F)(F)F)C2)no1` (centres undefined), for which the INHIBITION is listed as 43.91%. The result for `COc1c(CNCc2ccc(C(=O)N(C)C(C)C)cc2)c(C)nn1C` reads 4.55%; that for `Cc1cc(CNc2ccc3nc(C4CC4)sc3c2)no1`, 53.63%.

Take `CN(C)C(=O)N1CCC(C(=O)N2CCOC(CC3CCCCC3)C2)CC1` (centres undefined): the INHIBITION is on record as 54.77%. The result for `Cc1ncc(CN2CCC(O)(c3ccccc3F)CC2)cn1` reads 4.19%. `CCN(Cc1cnn(CC)c1)C(=O)CN1C(=O)CCc2ccccc21`: the INHIBITION is 21%. With `O=C1CC(c2ccc3ccccc3n2)c2c(n[nH]c2C2CCC2)N1` (centres undefined), the INHIBITION stood at 46.3%. The result for `CC1CCCN(C(=O)CNC(=O)c2ccoc2)C1` (centres undefined) reads -13.92%; that for `CCNC(=O)C1(Cc2cc(-c3ccc(C)cc3)no2)CCCN(C)C1` (centres undefined), -40.35%; that for `CCC[C@@H]1CN(C(=O)c2c(F)ccc(C)c2Cl)C[C@H]1C(=O)O`, 2.3%. Turning to `COCCO[C@H]1CCN(C(=O)c2cnoc2C)[C@H]1Cc1cnn(C)c1`, the INHIBITION is 63.06%. For `Cc1noc(C)c1CN1C[C@@H](C(=O)O)[C@H](c2ccccc2)C1` the value was -0.59%. The result for `Cc1nnc([C@]23COC[C@H]2CN(Cc2cccs2)C3)o1` reads 27.73%; that for `O=C(Cc1cccs1)NCC1(O)CCc2ccccc2C1` (centres undefined), 24.6%; that for `OCCOc1cc(F)ccc1NCc1cccc(F)c1F`, -19.62%.

As to `CC(NCC1CCN(CCO)CC1)c1ccc(OC(F)(F)F)cc1` (centres undefined), the INHIBITION was 47.68%. The result for `N#Cc1cc(CSCCN2CCOCC2)ccc1F` reads 39.71%. For `Cc1cnc(NC(=O)c2ccc(C3CCCN3CC(C)C)s2)s1` (centres undefined) the value was 24.36%; for `O=C1CC(NS(=O)(=O)c2ccc(F)c(Cl)c2)CN1` (centres undefined), -15.08%.

Consider `CCn1cnnc1CNC(=O)N1CCCC1`, for which the INHIBITION was found to be 33.82%. As for `O=C(c1ccc2nccnc2c1)N1CCN(CCO)[C@@H]2CS(=O)(=O)C[C@@H]21`, the INHIBITION turned out to be 14.82%. The result for `CCc1nc(CS(=O)(=O)Cc2noc(C3CC3)n2)cs1` reads -18.58%; that for `COc1cccc2c1OCC(CNC(=O)Cn1ccnc1C)C2` (centres undefined), 50.32%; that for `c1ccc(CN2CCc3ncnc(C4CCOC4)c3CC2)nc1` (centres undefined), -4.2%. The result for `CC(CN1CCOCC1)NC(=O)N1CCCC1` (centres undefined) reads 34.93%.

Take `Cc1ccc2c(c1)N(C(=O)C1CCCOC1)CCC2` (centres undefined): the INHIBITION is on record as -13.38%.

Consider `CN(Cc1cc(C2CC2)on1)C(=O)CN1C(=O)OC(C)(C)C1=O`, for which the INHIBITION is reported as 37.41%. The result for `Cc1[nH]ccc1C(=O)N(C)C1CC(=O)N(Cc2ccccc2)C1=O` (centres undefined) reads 30.59%; that for `Cc1nc(C)c(C(=O)N2CCCC(n3ccnc3C)C2)s1` (centres undefined), 45.49%; that for `O=C(CN1CCOC1=O)N1CCC2(CCc3ccccc32)CC1`, 55.36%. `Cc1cnn(CC2CN(Cc3nc(-c4cccnc4)no3)CCO2)c1` (centres undefined): the INHIBITION amounted to 12.75%.

Regarding `Cc1cc2c(cc1Cl)C=CC1(CCN(CC(=O)NC3CCCC3)CC1)O2`, the INHIBITION is 3.58%. `CCc1nnc2ccc(N3CCN(S(=O)(=O)c4ccc(C)s4)CC3)nn12`: the INHIBITION is -37.47%. Take `OCc1ccc(CNc2ccccc2CN2CCC(O)CC2)o1`: the INHIBITION is listed as 5.02%.

(Values after ChEMBL document CHEMBL4513216, “Probing the Open Global Health Chemical Diversity Library for Multistage-Active Starting Points for Next-Generation Antimalarials” (ACS Infect Dis, 2020).)
